Reference: PubChem BioAssay (Tox21)
“And” between values parts separate entries of the source, which are not always exact repeats. Equal entries are not always repeated. Records with an inconclusive call do not appear. Unmarked numbers belong to inactive results. The source made the active and inactive calls. The call rests on the fitted dose curve; in most records, active means well fitted inhibition curve with a large enough effect in the repeat runs; inconclusive means weak or mixed curves; inactive means no such curve, though single readings can be large or run the other way.

target: Cytochrome P450 2C9 (Homo sapiens) (UniProt P11712); experiment: Cytochrome P450 Family 2 Subfamily C Member 9 (CYP2C9) small molecule antagonists: luciferase reporter qHTS assay (AID 1671198); details: P450-Glo CYP2C9 enzyme assay, luciferin luminescence; series mostly up to 115 µM; activity change, negative = inhibition: at the top concentration; further: nearly all actives have a fitted effect of over 50% in size
Sequence (P11712 whole entry, looked up): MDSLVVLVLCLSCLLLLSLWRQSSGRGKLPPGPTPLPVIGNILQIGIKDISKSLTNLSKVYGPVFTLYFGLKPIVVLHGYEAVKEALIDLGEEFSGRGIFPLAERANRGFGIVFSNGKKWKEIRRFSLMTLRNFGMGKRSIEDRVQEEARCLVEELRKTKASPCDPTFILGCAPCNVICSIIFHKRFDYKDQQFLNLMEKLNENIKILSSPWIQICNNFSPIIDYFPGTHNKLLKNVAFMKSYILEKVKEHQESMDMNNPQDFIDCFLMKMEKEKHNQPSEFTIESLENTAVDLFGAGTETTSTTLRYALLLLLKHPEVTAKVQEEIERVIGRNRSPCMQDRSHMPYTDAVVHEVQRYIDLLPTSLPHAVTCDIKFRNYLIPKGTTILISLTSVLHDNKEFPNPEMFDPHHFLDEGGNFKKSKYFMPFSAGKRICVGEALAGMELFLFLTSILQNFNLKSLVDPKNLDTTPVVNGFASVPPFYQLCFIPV
Procedure, shortened: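 P450-Glo proluciferin substrate with CYP2C9 enzyme; 10 min RT preincubation, then NADPH regeneration 1 h at 37C; luciferin detection reagent 20 min RT, luminescence in relative luminescence units.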
On the % scale 0 is the no-effect control and ±100 the full control effect; potency means the concentration at half of the fitted maximal effect.

Compound | Potency | activity change, negative = inhibition
Cc1c(C)c([N+](=O)[O-])c(C(C)(C)C)c([N+](=O)[O-])c1C | 35.6 µM (active) | –
O=C(O)c1ccc2cc(C(=O)O)ccc2c1 | – | -15.9%
C#C[C@]1(O)CC[C@H]2[C@@H]3[C@H](C)CC4=C(CCC(=O)C4)[C@H]3CC[C@@]21C | 13.8 µM (active) | –
Cc1c(C)c2c(c(C)c1OC(=O)c1cccnc1)CC[C@@](C)(CCC[C@H](C)CCC[C@H](C)CCCC(C)C)O2 | – | 12.7% [at 53 µM]
C#Cc1ccc(-c2ccccc2F)cc1 | 15.5 µM (active) | –
NC[C@H]1O[C@H](O[C@H]2[C@H](O[C@@H]3O[C@H](CO)[C@@H](O)[C@H]3O)C(O)[C@H](N)C[C@@H]2N)[C@H](N)[C@@H](O)[C@@H]1O (stereo partly drawn) | – | 2.46% [at 10.5 µM]
C[Si](Cl)(c1ccccc1)c1ccccc1 | 4.37 µM (active) | –
Cc1ccc(C)cc1 | – | -0.907%
COc1ccc(NC(=O)CC(C)=O)cc1 | – | -14.5%
CC(CO)Oc1ccccc1 (stereo not drawn) | – | -11.6%
CCC(=O)OC(=O)CC | – | -0.184%
CN1CCCCC1CCN1c2ccccc2Sc2ccc(S(C)=O)cc21 (stereo not drawn) | – | -0.785% [at 53 µM]
C=C(CC)C(=O)c1ccc(OCC(=O)O)c(Cl)c1Cl | 8.88 µM (active) and 5.49 µM (active) | –
[Cl][Pt-2]([Cl])([Cl])[Cl] | 25.3 µM (active) | –
O=c1[nH]c2ccccc2n1CCCN1CCN(C(c2ccccc2)c2ccccc2)CC1 | 17.4 µM (active) | –
O=[N+]([O-])c1cccc(C(F)(F)F)c1 | – | 2.83%
Nc1ccc(NCCO)c([N+](=O)[O-])c1 | 35.6 µM (active) | –
Fc1ccc(C(c2ccc(F)cc2)N2CCNCC2)cc1 | – | -12.2% [at 53 µM]
CC1(C)CC(O)CC(C)(C)N1 | – | -10.9%

Compound | Potency | activity change, negative = inhibition
Cc1ccc(N/N=c2\c(=O)cc/c(=N\Nc3ccc(S(=O)(=O)O)cc3)c2=O)c(C)c1 | 35.6 µM (active) | –
OCC(F)(F)F | – | -11.7%
CCCCCCCCCCCCCC[N+](C)(C)C | – | 3.95% [at 53 µM]
CCOc1ccc2ccccc2c1C(=O)N[C@@H]1C(=O)N2[C@@H]1SC(C)(C)[C@@H]2C(=O)O | – | -13.2% [at 53 µM]
Cc1cc(C(C)(C)C)cc(C)c1CC1=NCCN1 | – | 8.15% [at 53 µM]
CC1(C)[C@@H](O)CC[C@]2(C)[C@H]3C(=O)C=C4[C@@H]5C[C@@](C)(C(=O)O)CC[C@]5(C)CC[C@@]4(C)[C@]3(C)CC[C@@H]12 | – | 2.17%
CCN1C(=O)c2ccccc2C1Nc1ccc(OCCN2CCCCC2)cc1 (stereo not drawn) | – | -4.69% [at 53 µM]
Cc1cccc(C)c1NC(=O)c1ccc(N)cc1 | – | -5.13% [at 53 µM]
O=C(O)c1cc(N=Nc2ccc([N+](=O)[O-])cc2)ccc1O | 34.9 µM (active) | –
CCO[Si](OCC)(OCC)OCC | – | -16.9%
CCCCCCCCCCCCOC(=O)c1ccc(O)cc1 | 4.52 µM (active) | –
CC(N=C(NC#N)Nc1ccncc1)C(C)(C)C (stereo not drawn) | 13.8 µM (active) | –
COc1cccc(OC)c1C(=O)O | – | -12.7%
C=C(C)c1cccc(C(=C)C)c1 | – | -8.08%
CC(C)OC(=O)C(O)(CC(=O)O)CC(=O)O | 35.6 µM (active) | –
Cc1ccc(O)c(O)c1 | – | -8.98%
Nc1nc2c(ncn2COCCO)c(=O)[nH]1 | – | -0.702% [at 53 µM]
Cc1c(F)c(N2CCNC(C)C2)cc2c1c(=O)c(C(=O)O)cn2C1CC1 (stereo not drawn) | – | -3.91% [at 53 µM]
Nc1nc(-c2ccccc2)cs1 | 11.2 µM (active) | –
